Experimental data as given in PubChem BioAssay (NCI).
This is part of a sample that, as a whole, favours compounds with a hit. Of some 83,000 tested, about 20% had one in any assay.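 Testing used 96-well plates and a 48-hour single-concentration exposure. Example: -40 means 40% of the starting cells died.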 Values without a mark were called inactive. Calls of active or inactive are those of the source. The calls were made as follows: active = growth percent below 10; inactive = the rest.

Each molecule was assayed on MDA-MB-435 melanoma (assay: NCI-60 one-dose screen, 48 h (100 = growth as untreated, 0 = no growth, -100 = all killed)). Conditions: 10 µM unless noted.

Structure (SMILES) | growth
COCCOc1cc2ncnc(N3CCN(c4ncc(S(=O)(=O)N5CCCCC5)cn4)CC3)c2cc1OCCOC | 105%
COC(=O)[C@]1(C)CCC[C@]2(C)[C@H]3C[C@H]4C(C(C)C)=C[C@]3(CC[C@H]21)[C@@H]1C(=O)CC[C@H](OCCC#N)[C@@H]14 | 84.9%
O=C(O)CCN1C(=O)/C(=C/C(Cl)=C/c2ccccc2)SC1=S | -63.4% (active)
O=C(/C=C/c1cccc(Cl)c1)c1ccc(Nc2nc(Nc3ccc(F)cc3)nc(Nc3ccc(Cl)cc3)n2)cc1 | 117%
CC(C)(Sc1cc(C(C)(C)C)c(O)c(C(C)(C)C)c1)Sc1cc(C(C)(C)C)c(OC(=O)CCCC(=O)O)c(C(C)(C)C)c1 | 60.4%
Fc1cc2c(cc1Cl)N(c1ncnc3ccc(-c4ccc5n[nH]nc5c4)cc13)CC2 | 92.4%
CCSC(SCC)c1ccc(Cl)cc1 | 97.4%
O=C(Nc1nc2ccc(C(=O)N3CCN(/C=C/c4ccccc4)CC3)cc2s1)c1ccc(NCCc2ccccc2)c([N+](=O)[O-])c1 | 55.8%
O=S(=O)(Nc1cc(F)cc(Cl)c1)c1ccc(-c2cnc(C3CC3)o2)cc1 | 1.17% (active)
COC(=O)c1c(C)nc(C)c2c1C(=O)C(Br)=C(NCc1ccccc1)C2=O | -76.5% (active)
COc1cc2c(c(OC)c1OC)CCC(c1cccc(C(=O)Nc3ccc(C#N)cc3)c1)O2 (stereo not given) | 36.6%
O=C1c2ccccc2-c2c1c1c(=O)[nH]c3ccccc3c1n2Cc1ccccc1 | 71.1%
O=C1c2c(c3c4ccccc4[nH]c3c3ccc4ccccc4c23)C(=O)N1CCN1CCNCC1 | 80.9%
CC(C)=CCCC(C)c1ccc(C)c2c1OCN(CCCCCO)C2 (stereo not given) | 97.1%
COc1ccc(/C=N/NC(=O)c2ccc(-n3cc(-c4ccccc4)nn3)cc2)cc1OC | 98.4%
CCN(CC)S(=O)(=O)c1ccc(S(=O)(=O)N2CCC[C@@H](C(=O)N3CCN(c4nc(C(C)C)no4)CC3)C2)cc1 | 55.7%
Cc1cc(N2CCN(CC(=O)Nc3ccc4c(ccn4C)c3)CC2)nc(N2CCCCCC2)n1 | 95.2%
COc1ccc(Nc2ncc(Br)c(NCCCNC(=O)c3cccs3)n2)cc1 | 59%
NC(=O)C(=O)c1ccccc1NC=O | 101%
N#Cc1ccc2c(c1)C(=O)c1c-2n(CCCN)c(=O)c2cc([N+](=O)[O-])ccc12 | -86.3% (active)

Structure (SMILES) | growth
c1ccc(Cn2cc3c(c2)-c2oncc2CC3)cc1 | -34.7% (active)
O=C(CSC(=S)n1cnnc1)NC(=O)c1ccccc1 | 113%
O=C1/C(=C\c2ccc3nccnc3c2)SC(=S)N1CCc1ccc(O)cc1 | 93.2%
COc1c(B(O)O)cccc1-c1nc2c(F)cc3[nH]ncc3c2c2c1CCCC2 | 8.04% (active)
COc1c(B(O)O)cccc1-c1cc(C)c2c(ccc3[nH]ncc32)n1 | 92%
CSc1nnc(-c2cc3c([nH]c4ccccc43)c(-c3cccc(O)c3)n2)n1-c1ccccc1 | -49.9% (active)
C=C1C(=O)O[C@H]2[C@H]1CC/C(Cn1cc(-c3ccccc3)nn1)=C\CC[C@@]1(C)O[C@@H]21 | -21.5% (active)
C=C(CBr)[C@@H]1CC[C@]2(C(=O)O)CC[C@]3(C)[C@H](CC[C@@H]4[C@@]5(C)CCC(=O)C(C)(C)[C@@H]5CC[C@]43C)[C@@H]12 | 95.6%
CCNCCNc1cc(C2CCCCC2)c(C#N)c2nc3ccccc3n12 | -38.6% (active)
COc1cc2c(c(OC)c1OC)CCC(c1cccc(C(=O)Nc3cccc(Cl)c3)c1)O2 (stereo not given) | 82.1%
CCCCCCCC[C@@H]1N[C@@H](C(=O)OC)Cc2c1[nH]c1ccccc21 | 99.8%
CC(=O)Oc1ccc(/C(=C(\C)c2ccc(Cl)cc2)c2ccc(OCCN3CCCCC3)cc2)cc1 | -5.9% (active)
COc1ccc2cc1Oc1ccc(cc1)C[C@H]1c3c(cc4c(c3Oc3cc5c(cc3OC)CCN(C)[C@@H]5C2)OCO4)CCN1C | 19%
CC(=O)c1c(C)nc2ccccc2c1/C=C/c1ccc(F)cc1 | 103%
CN(/C(N)=N/N=C/c1c2ccccc2cc2ccccc12)C1CCCCC1 | 57.5%
CCOC(=O)n1ccn(C)c1=S | 102%
Cc1cn(-c2cc(NC(=O)c3cncc(C#Cc4cnc(N)c5ncccc45)c3)cc(C(F)(F)F)c2)cn1 | 55.5%
O=C(Cn1cc(CSc2nc3ccccc3o2)nn1)Nc1ccc(F)cc1F | 114%
Cc1c2cnccc2c(C)c2c1c1cc(C#N)ccc1n2C | -57.6% (active)
CNC(=O)c1ccccc1Oc1nc(Nc2cc(OC)c(OC)c(OC)c2)ncc1Br | 74.5%
